Values without a mark were called inactive. No rule for the calls is given here.
Molecular target: Pantothenate synthetase (Mycobacterium tuberculosis (strain ATCC 25618 / H37Rv)) (UniProt P9WIL5)
Experiment: Coupled enzyme confirmation of inhibitors against recombinant Mtb PanC (AID 375);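 also: 0% = full reaction with vehicle and 100% = no enzyme background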
Details: coupled enzyme assay; at 10 µM, active compounds read high

Pantothenate synthetase (Mycobacterium tuberculosis (strain ATCC 25618 / H37Rv)), sequence (P9WIL5 whole entry, looked up): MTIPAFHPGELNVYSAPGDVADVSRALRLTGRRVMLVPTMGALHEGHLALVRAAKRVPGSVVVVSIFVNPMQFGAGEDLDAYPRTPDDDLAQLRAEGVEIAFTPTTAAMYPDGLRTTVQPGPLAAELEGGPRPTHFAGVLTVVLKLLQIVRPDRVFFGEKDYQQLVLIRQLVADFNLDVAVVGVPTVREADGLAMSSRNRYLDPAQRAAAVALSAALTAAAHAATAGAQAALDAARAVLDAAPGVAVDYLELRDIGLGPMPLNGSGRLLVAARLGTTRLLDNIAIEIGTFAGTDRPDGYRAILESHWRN

Compound	inhibition [%]
Cc1c(NC(=O)Cn2nc(C(=O)O)c3ccccc3c2=O)c(=O)n(-c2ccccc2)n1C	0
COc1ccc(CCNC(=O)C2=COCCO2)cc1	0
CC(C)(C)Cc1nc(-c2ccccn2)no1	0
CCC(=O)c1cc(F)c(N2CCN(C(=O)c3ccco3)CC2)cc1C	7
CN1C(=O)c2c(sc3c2CCCC3)NC1c1ccccc1O (stereo not given)	0
CCOC(=O)Cc1nnc2c(Nc3ccc(C)cc3)nc3nonc3n12	1
COC(=O)Oc1c(Br)c(=O)oc2ccccc12	0
CCN(CC)CCn1c2ccccc2c2nc(C)sc21	1
N#Cc1c(NC(NC(=O)c2ccco2)C(=O)c2ccccc2)sc2c1CCCC2 (stereo not given)	2
O=C1c2ccccc2C(Nc2ccc(F)c(Cl)c2)N1Cc1ccco1 (stereo not given)	3
CCSc1nc(O)c(C2OC(=O)c3c2ccc(OC)c3OC)c(=O)n1-c1ccccc1 (stereo not given)	0
Cc1ccc(CNC(=O)C2CCCN(S(=O)(=O)c3cnc[nH]3)C2)cc1 (stereo not given)	2
CCCCCC(=O)N1CC2(CC)CN(C(=O)CCCCC)CC(CC)(C1)C2=O	4
CCOC(=O)C(CC)Sc1ncnc2nc[nH]c12 (stereo not given)	0
CCn1c(=O)n(CC(=O)N(C)Cc2ccccc2)c(=O)c2ccccc21	12
COc1ccc(C(=O)Nn2c(SCC(=O)NCC3CCCO3)nc3ccccc3c2=O)cc1 (stereo not given)	2
CCOC(=O)Nc1ccc2c(c1)N(C(=O)CN(CC)CC)c1ccccc1C=C2	0
CCCOC(=O)C1C2C=CC3(CN(c4cccc(Cl)c4)C(=O)C13)O2 (stereo not given)	0
Cc1ccc(NC(=O)C2CCCN(S(=O)(=O)c3cnc[nH]3)C2)cc1F (stereo not given)	0
COc1ccc(C)cc1S(=O)(=O)N1CCN(Cc2ccccc2)CC1	11
NC(=O)c1ccccc1NC(=O)CCCN1C(=O)CCC1=O	10
Cc1ccc(NC(=O)c2ccc(NS(=O)(=O)c3c(C)noc3C)cc2)cc1C	0
COc1ccc(S(=O)(=O)N2CCC(C(=O)c3ccc4c(c3)OCCO4)CC2)cc1	0
COCC(=O)NC(c1ccccc1)c1ccccc1	7
CCCCOc1ccc(N(CC(=O)NC2CCCC2)C(=O)CCC(=O)Nc2ccccn2)cc1	0

Compound	inhibition [%]
Cc1ccc(C)c(-n2c(CNC(=O)c3ccco3)nnc2SCC(=O)Nc2nnc(C)s2)c1	0
c1ccc(-c2cn3cccnc3n2)cc1	0
Cc1cccc(N(C)C(=S)Oc2ccc3ccccc3c2)c1	7
COc1ccccc1OCCCn1c(=O)oc2ccccc21	0
O=C(NCCCNC(=O)c1ccccn1)c1ccccn1	12
c1ccc(OCCCn2nnc(-c3ccncc3)n2)cc1	3
CCCOc1cccc(C(=O)Nc2cc(NC(=O)c3ccco3)ccc2OC)c1	0
CC(C)CCNC(=O)C(c1ccco1)N(CC1CCCO1)C(=O)Cn1nnc2ccccc21 (stereo not given)	0
Cn1c(-c2ccc(F)cc2)cnc1NCc1ccccc1	0
O=C(OCc1nnc(-c2ccccc2)o1)c1ccc(S(=O)(=O)NCc2ccco2)cc1	0
Cc1ccc(NCc2nnc(SCC(=O)NCc3ccco3)n2CC2CCCO2)cc1Cl (stereo not given)	3
O=C(O)c1cccc(NS(=O)(=O)c2ccc3nnn(O)c3c2)c1	0
COc1cc(/C=C/C(=O)CC(=O)/C=C/c2ccc(O)c(OC)c2)ccc1O	10
CC(O)c1cc2c(cc1NC(=O)c1cnn3c1NC(c1ccco1)CC3C(F)(F)F)OCO2 (stereo not given)	0
CCOC(=O)c1[nH]c(C)c(C(=O)NCC2CCCO2)c1C (stereo not given)	0
Cn1c(=O)c2c(nc(NCCCO)n2C/C=C/c2ccccc2)n(C)c1=O	4
O=C(Nc1ccc(N2CCOCC2)c(F)c1)c1ccncc1	0
COc1ccc(N2C(=O)C(Cl)=C(Nc3c(C)n(C)n(-c4ccccc4)c3=O)C2=O)cc1	5
CCCCOc1ccc(-c2nnn(CC(=O)Nc3ncc(CC(=O)OCC)s3)n2)cc1	2
COc1ccc(OC)c(C2=NOC(C(=O)Nc3cccnc3)C2)c1 (stereo not given)	0
O=C(CSCc1cnn(-c2ccccc2)c1-n1cccc1)NCC1CCCO1 (stereo not given)	4
CCOC(=O)c1[nH]c(C)c(C(=O)N2CCN(C(=O)c3ccco3)CC2)c1C	0
C=CCn1c(=O)[nH]c2cc(C(=O)N3CCN(c4cc(C)ccc4C)CC3)ccc2c1=O	4
Cc1ccc(NC(=O)c2cc(-c3ccc(C)o3)nc3ccccc23)nc1	0
O=C(NCC1CCCO1)c1cccc(N2C(=O)C3C4C=CC(C4)C3C2=O)c1 (stereo not given)	11

Compound	inhibition [%]
Cc1ccc(-n2c(C)cc3c2CCCC3=O)cc1	0
COc1ccc2cc(C(=O)NCc3ccco3)c(=Nc3ccc(C(=O)O)cc3)oc2c1	0
COC(=O)C(C)Sc1nc2c(c(=O)n(C)c(=O)n2C)n1Cc1cccc(C)c1 (stereo not given)	2
O=C(NC(C(=O)c1ccccc1)n1ccc(=O)[nH]c1=O)c1ccccc1 (stereo not given)	0
O=C(CCSc1nnc(-c2ccncc2)o1)Nc1ccccc1	0
COc1ccc(NS(=O)(=O)c2ccc(N)cc2)nn1	1
CC1(C)CC(=O)C=C(NCc2ccncc2)C1	0
COc1ccc(OC)c(NC(=O)CS(=O)(=O)c2ccccc2)c1	0
C/C(N)=C(/C#N)C(=O)COC(=O)CCSc1ccccc1	0
Cc1noc(NS(=O)(=O)c2ccc(NC(=O)CCC3CCCC3)cc2)c1C	0
O=C(c1ccccc1-c1nc(-c2ccccc2)no1)N1CCCC1	0
COc1cccc(-c2nnc(SCC(=O)N3CCCc4ccccc43)o2)c1	0
CC(CCc1ccccc1)NC(=O)CSc1nc(N)cc(N)n1 (stereo not given)	0
COc1ccc(NC(=O)CN(c2ccc(C)cc2)S(C)(=O)=O)c(OC)c1	4
CCC(NC(C)C)C(O)c1ccc(O)c2[nH]c(=O)ccc12 (stereo not given)	0
Cc1cnc(C(=O)OCC(=O)Nc2ccc(Cl)cc2Cl)cn1	8
Cc1ccc2cc3cc(C(=O)N4CC(C)CC(C)C4)oc3nc2c1 (stereo not given)	3
CC1CCCN(C(=O)c2cc(F)c(F)cc2Cl)C1 (stereo not given)	0
CCCCC1C(=O)N(c2ccccc2)N(c2ccccc2)C1=O	0
COc1ccc(N2CCN(C(=O)Cc3ccc(-n4c(=O)[nH]c5ccccc5c4=O)cc3)CC2)cc1	6
COc1cccc(-c2cc(C(F)(F)F)n3nc(N)nc3n2)c1	2
COc1cc(-c2nnc(SCC(=O)c3cc(C)n(CC4CCCO4)c3C)o2)cc(OC)c1OC (stereo not given)	0
COc1ccc(-c2nnc(SCC(=O)Nc3cc(C)on3)n2C)cc1OC	5
O=c1c2c3nc4ccccc4nc3n(CC3CCCO3)c2ncn1CCc1ccccc1 (stereo not given)	9
CCN(CC)CCNC(=O)c1ccc(NC(C)=O)cc1	0

Compound	inhibition [%]
CC(C)N(O)C(=O)NC(C)(C)C	6
COC(=O)C1=C(N)OC2=C(C(=O)CCC2)C1c1cccs1 (stereo not given)	0
O=S(=O)(Nn1cnnc1)c1ccccc1Cl	0
CC(=O)Nc1ccc(N2CCN(Cc3ccccc3F)CC2)cc1	0
Nc1nonc1-n1nnc(C(=O)c2ccccc2)c1-c1ccccc1	0
Cn1c(=O)c2c(nc(CN3CCN(c4ccccc4F)CC3)n2CCN2CCOCC2)n(C)c1=O	0
COc1ccc(N(C)C(=O)CCS(=O)(=O)c2cccc3nonc23)cc1	1
CCCCNC(=O)OCCNC(=O)NC	0
CCOc1ccccc1C(=O)N1CCN(c2cccc(Cl)c2)CC1	0
O=C1CC(c2ccc(F)c(Br)c2)C2=C(CCCC2=O)N1 (stereo not given)	5
CC1(C)CC(=O)C(C=NC(CCC(N)=O)C(=O)O)=C(O)C1 (stereo not given)	3
CCN(CC)CCCN1C(=O)C(O)=C(C(=O)c2ccco2)C1c1ccc(C)o1 (stereo not given)	13
O=S(=O)(c1ccc(OCC(O)CN2CCc3ccccc3C2)cc1)N1CCOCC1 (stereo not given)	9
O=C(Cc1c(F)cccc1Cl)Nc1ccncc1	6
Cn1c(=O)c2c(nc(NCCc3ccccc3)n2CC(=O)NCCc2ccccc2)n(C)c1=O	0
COc1ccc(OC)c(C2C(C(=O)Nc3ccc(F)cc3)=C(C)Nc3nc(CCCO)nn32)c1 (stereo not given)	5
CC(C)C(c1nnnn1C1CCCC1)N1CCCc2ccccc21 (stereo not given)	0
CCn1c(C)c(CCC(=O)O)c(=O)n2nc(-c3ccccc3OC)cc12	0
COC(=O)CSC1=C(C#N)C(c2ccc(F)cc2)CC(=O)N1 (stereo not given)	0
Cc1oc(-c2ccccc2F)nc1CS(=O)(=O)CC(=O)NCc1ccco1	0
Cc1ccc2cc(C(c3nnnn3C3CCCC3)N3CCN(c4ccc(F)cc4)CC3)c(=O)[nH]c2c1 (stereo not given)	6
COc1ccc(C2C(C(=O)N3CCCC3)c3cc(OC)c(OC)cc3C(=O)N2C)cc1 (stereo not given)	0
CCC(C)NC(=O)CC1Oc2ccc(C)cc2NC1=O (stereo not given)	0
O=C1CC(N2CCOCC2)C(=O)N1c1ccccc1Cl (stereo not given)	1
Cc1ccc(Cn2nnc3c(=O)n(CC(=O)NCC4CCCO4)cnc32)cc1 (stereo not given)	0

Source: PubChem BioAssay
